PubChem BioAssay (NCI)
This is part of a sample that, as a whole, favours compounds with a hit. Of some 79,000 tested, about 15% had one in any assay. Unmarked numbers belong to inactive results. The source made the active and inactive calls. Cut-off read from the data, not from the text of the source: active = growth inhibition above about 70%; inactive = the rest.

Tests used:
[1] = NCI Yeast Anticancer Drug Screen. Data for the rad50 strain (AID 155);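 note: 0% = growth of vehicle-only cultures of the same strain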; details: S. cerevisiae rad50 strain growth inhibition; at 50.0 µM; stronger effect = higher value
How it was run: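 Inhibition values express reduced yeast growth in compound-treated cultures relative to vehicle-treated controls.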

[2] = NCI Yeast Anticancer Drug Screen. Data for the mec2-1 strain (AID 157); details: S. cerevisiae mec2-1 strain, at 50.0 µM, stronger effect = higher value
How it was run: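 Mutant yeast (mec2-1) grown with compound; growth inhibition relative to vehicle control reported.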

[3] = NCI Yeast Anticancer Drug Screen. Data for the sgs1 mgt1 strain (AID 161);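 note: 0% = growth of cultures given vehicle only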; details: S. cerevisiae sgs1 mgt1 strain, at 50.0 µM, stronger effect = higher value
How it was run: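 Compounds are added to genetically altered yeast, and growth is compared with cultures given vehicle alone to give percent inhibition.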

[4] = NCI Yeast Anticancer Drug Screen. Data for the cln2 rad14 strain (AID 165);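 note: 0% = growth equal to vehicle treated cultures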; details: S. cerevisiae cln2 rad14 strain, at 50.0 µM, stronger effect = higher value
How it was run: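 Readout is yeast growth inhibition versus vehicle-treated controls, using a strain with cln2 and rad14 alterations exposed to compound.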

[5] = NCI Yeast Anticancer Drug Screen. Data for the bub3 strain (AID 167); details: S. cerevisiae bub3 mutant strain, at 50.0 µM, stronger effect = higher value
How it was run: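 Steps: expose the mutant yeast strain to compound; grow alongside vehicle-treated cultures; measure growth; express inhibition against the vehicle cultures.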

[6] = NCI Yeast Anticancer Drug Screen. Data for the mlh1 rad18 strain (AID 175); details: S. cerevisiae mlh1 rad18 strain growth inhibition; at 50.0 µM; stronger effect = higher value
How it was run: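 Genetically defined yeast (DNA repair-deficient) exposed to compounds; growth inhibition determined relative to vehicle.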

Cn1c(=O)c2[nH]c(NCc3ccccc3)nc2n(C)c1=O
growth inhibition [1]: 27.4% | growth inhibition [2]: -3.9% | growth inhibition [3]: 0.7% | growth inhibition [4]: -35.2% | growth inhibition [5]: 0.4% | growth inhibition [6]: -0.2%

COc1ccc(CCNC(=O)Cc2ccccc2CCO)cc1OC
growth inhibition [1]: 13.9% | growth inhibition [2]: -6.85% | growth inhibition [3]: -29.5% | growth inhibition [4]: -3.75% | growth inhibition [5]: -43.9% | growth inhibition [6]: -20.1%

N#C/C(=C\NC(=S)NCc1ccccc1)c1nc2ccccc2s1
growth inhibition [1]: 54.1% | growth inhibition [2]: 32.4% | growth inhibition [3]: 53.5% | growth inhibition [4]: 43.3% | growth inhibition [5]: 30.5% | growth inhibition [6]: 61.5%

CCCCCCCCCC/C=C/C=O
growth inhibition [1]: 57.6% | growth inhibition [2]: 43.5% | growth inhibition [3]: 53.8% | growth inhibition [4]: 18.7% | growth inhibition [5]: 43.6% | growth inhibition [6]: 8.9%

O=C/C=C/C=C/C=C/c1ccccc1
growth inhibition [1]: 32.6% | growth inhibition [2]: -6.15% | growth inhibition [3]: 14.4% | growth inhibition [4]: 13.7% | growth inhibition [5]: -5.25% | growth inhibition [6]: 27.6%

COc1cc(O)c2c(=O)c(O)c(-c3ccc(O)c(O)c3)oc2c1
growth inhibition [1]: 3.15% | growth inhibition [2]: -24.1% | growth inhibition [3]: 13.7% | growth inhibition [4]: 9.05% | growth inhibition [5]: -11.8% | growth inhibition [6]: -10.6%

O=C1c2c(O)cccc2C(C(=O)CCCC(=O)C2c3cccc(O)c3C(=O)c3c(O)cccc32)c2cccc(O)c21
growth inhibition [1]: -1.55% | growth inhibition [2]: 13.2% | growth inhibition [3]: 3.25% | growth inhibition [4]: 19.9% | growth inhibition [5]: -15.8% | growth inhibition [6]: -0.85%

CN(C)CCCCC(C#N)(c1ccccc1)c1ccccc1
growth inhibition [1]: 16.3% | growth inhibition [2]: 18.8% | growth inhibition [3]: 16.6% | growth inhibition [4]: 12.7% | growth inhibition [5]: 26.5% | growth inhibition [6]: 38.5%

Cc1ccc(S(=O)(=O)NC(CCC(=O)NN)C(=O)NN)cc1 (stereo unspecified)
growth inhibition [1]: 9.55% | growth inhibition [2]: 7.2% | growth inhibition [3]: -15.2% | growth inhibition [4]: 5.95% | growth inhibition [5]: -1.8% | growth inhibition [6]: -43.4%

COC(=O)C(CC(=O)c1ccc2ccccc2c1)OC (stereo unspecified)
growth inhibition [1]: -1.85% | growth inhibition [2]: -9.1% | growth inhibition [3]: 7.2% | growth inhibition [4]: -76.7% | growth inhibition [5]: 6.35% | growth inhibition [6]: -9.55%

CCOC(=O)N1CCN(c2ccc3ccc(N)nc3n2)CC1
growth inhibition [1]: 22.1% | growth inhibition [2]: -12.7% | growth inhibition [3]: 28.8% | growth inhibition [4]: -4.65% | growth inhibition [5]: 18.9% | growth inhibition [6]: 16.9%

O=C(NCCc1c(-c2ccccc2)[nH]c2ccccc12)C1CCCCC1
growth inhibition [1]: -10.6% | growth inhibition [2]: 17.9% | growth inhibition [3]: 32.6% | growth inhibition [4]: -6.1% | growth inhibition [5]: 30.9% | growth inhibition [6]: -2.3%

O=C(O)c1cc(=O)c2c([nH]c3ccccc32)s1
growth inhibition [1]: -4.9% | growth inhibition [2]: -18.7% | growth inhibition [3]: -14.6% | growth inhibition [4]: 5.25% | growth inhibition [5]: -14.3% | growth inhibition [6]: 13.3%

O=C(O)CN1CCCCC1
growth inhibition [1]: -5.65% | growth inhibition [2]: 5.5% | growth inhibition [3]: -3.8% | growth inhibition [4]: -27.1% | growth inhibition [5]: -4.1% | growth inhibition [6]: -6.65%

C=CCOCC(O)CO (stereo unspecified)
growth inhibition [1]: 32.5% | growth inhibition [2]: -3.9% | growth inhibition [3]: 29.8% | growth inhibition [4]: 16.8% | growth inhibition [5]: 10.1% | growth inhibition [6]: 28.1%

Cc1ccc(C2OC(N)=C(O)C2=O)cc1 (stereo unspecified)
growth inhibition [1]: -43% | growth inhibition [2]: 10.2% | growth inhibition [3]: -4% | growth inhibition [4]: -26.4% | growth inhibition [5]: 1.85% | growth inhibition [6]: 9.5%

COC(=O)C1=CCOc2c1c(C(=O)OC)nn2C
growth inhibition [1]: -4.8% | growth inhibition [2]: -8.15% | growth inhibition [3]: -2.4% | growth inhibition [4]: 6.1% | growth inhibition [5]: -11.2% | growth inhibition [6]: 24.9%

COC(=O)c1nn(-c2ccccc2)c(=O)cc1N=[N+]=[N-]
growth inhibition [1]: -31% | growth inhibition [2]: -5.2% | growth inhibition [3]: -39.2% | growth inhibition [4]: -12.8% | growth inhibition [5]: -14.2% | growth inhibition [6]: -54.4%

O=C(CCN1CCCC1)c1ccc2ccccc2c1
growth inhibition [1]: 32.6% | growth inhibition [2]: 49.3% | growth inhibition [3]: 65.9% | growth inhibition [4]: 43.6% | growth inhibition [5]: 59.4% | growth inhibition [6]: 21.6%

Cc1ccc(SCC(CF)OC(C)n2cnc3c(=O)[nH]c(N)nc32)cc1 (stereo unspecified)
growth inhibition [1]: 9.8% | growth inhibition [2]: 6.1% | growth inhibition [3]: -27.4% | growth inhibition [4]: 23.4% | growth inhibition [5]: 7.55% | growth inhibition [6]: -46.5%

COc1cc(C2=C3C(=O)OCC3Cc3ccccc32)ccc1OCc1ccccc1 (stereo unspecified)
growth inhibition [1]: 18.9% | growth inhibition [2]: -0.5% | growth inhibition [3]: 7.5% | growth inhibition [4]: 5.55% | growth inhibition [5]: 11.1% | growth inhibition [6]: 29.6%

COC(=O)/C=C(/C(=O)OC)c1c(C)c(C)c2c(C)cc(C)cc(C)c1-2
growth inhibition [1]: 20.7% | growth inhibition [2]: 14.4% | growth inhibition [3]: 3.8% | growth inhibition [4]: 17.4% | growth inhibition [5]: 34.9% | growth inhibition [6]: 22.2%

O=C(NO)/C(CC(=O)c1ccc(O)cc1)=N\O
growth inhibition [1]: -8.9% | growth inhibition [2]: -10.4% | growth inhibition [3]: -6.9% | growth inhibition [4]: -11.2% | growth inhibition [5]: -3.7% | growth inhibition [6]: 4.7%

O=S(=O)([O-])c1ccc2c(c1)-c1nc-2nc2[n-]c(nc3nc(nc4[n-]c(n1)c1ccc(S(=O)(=O)[O-])cc41)-c1cc(S(=O)(=O)[O-])ccc1-3)c1ccc(S(=O)(=O)[O-])cc21.[Cu+2].[Na+]
growth inhibition [1]: -13.7% | growth inhibition [2]: -40.1% | growth inhibition [3]: -23.8% | growth inhibition [4]: -16.2% | growth inhibition [5]: -34% | growth inhibition [6]: -94.2%

O=C1C(O)CCN1C1CCCCC1 (stereo unspecified)
growth inhibition [1]: 10.7% | growth inhibition [2]: -6.95% | growth inhibition [3]: -0.3% | growth inhibition [4]: -2.85% | growth inhibition [5]: 4.55% | growth inhibition [6]: 0.2%

NC(=O)N=Nc1ccc(Br)cc1
growth inhibition [1]: 9.8% | growth inhibition [2]: 7.05% | growth inhibition [3]: -7.85% | growth inhibition [4]: -11.7% | growth inhibition [5]: -3.55% | growth inhibition [6]: 18.3%

N=C1/C(=C/c2ccco2)C(=O)N=C2SC=NN12
growth inhibition [1]: 7.75% | growth inhibition [2]: 19.1% | growth inhibition [3]: 13.2% | growth inhibition [4]: -9.6% | growth inhibition [5]: -5.6% | growth inhibition [6]: 20.9%

CCN(CC)CCOC1(Cc2ccccn2)CCCCC1
growth inhibition [1]: 1.2% | growth inhibition [2]: 15.2% | growth inhibition [3]: 6.7% | growth inhibition [4]: 21.3% | growth inhibition [5]: -0.4% | growth inhibition [6]: -9.75%

O=S(=O)(c1cccc(C(F)(F)F)c1)N(CCCCCN(S(=O)(=O)c1cccc(C(F)(F)F)c1)S(=O)(=O)c1cccc(C(F)(F)F)c1)S(=O)(=O)c1cccc(C(F)(F)F)c1
growth inhibition [1]: -12.2% | growth inhibition [2]: 2.95% | growth inhibition [3]: 0.2% | growth inhibition [4]: 21.3% | growth inhibition [5]: 11.9% | growth inhibition [6]: 10.2%

O=C(NCCCl)Nc1cccc2c1CCC2
growth inhibition [1]: -11.1% | growth inhibition [2]: -0.7% | growth inhibition [3]: -9.5% | growth inhibition [4]: -47.3% | growth inhibition [5]: -23.1% | growth inhibition [6]: -4.8%

NNC(=O)/C(=C/c1cccc([N+](=O)[O-])c1)NC(=O)c1ccccc1
growth inhibition [1]: -41.4% | growth inhibition [2]: -25.4% | growth inhibition [3]: -15.9% | growth inhibition [4]: 7.5% | growth inhibition [5]: -16.4% | growth inhibition [6]: -24.1%

COc1ccc(CC2OCCC3c4ccccc4NC23)cc1OC (stereo unspecified)
growth inhibition [1]: -3.2% | growth inhibition [2]: -3.5% | growth inhibition [3]: 0.7% | growth inhibition [4]: -10.2% | growth inhibition [5]: 3% | growth inhibition [6]: -2.05%

CC(O)COc1ccc(Cl)cc1Cl (stereo unspecified)
growth inhibition [1]: 27.1% | growth inhibition [2]: -10.2% | growth inhibition [3]: 45.6% | growth inhibition [4]: 9.6% | growth inhibition [5]: 8.35% | growth inhibition [6]: 26.6%

O=[N+]([O-])c1ccc(/C=C/[P+](c2ccccc2)(c2ccccc2)c2ccccc2)o1
growth inhibition [1]: 94.2% (active) | growth inhibition [2]: 97.5% (active) | growth inhibition [3]: 89.5% (active) | growth inhibition [4]: 83.5% (active) | growth inhibition [5]: 95.8% (active) | growth inhibition [6]: 93.7% (active)

O=[N+]([O-])c1ccc(SCN(CSc2ccc([N+](=O)[O-])cc2)Cc2ccccc2)cc1
growth inhibition [1]: -6.35% | growth inhibition [2]: -6.85% | growth inhibition [3]: -1.2% | growth inhibition [4]: -17.4% | growth inhibition [5]: 4.65% | growth inhibition [6]: -7%

CCCC[n+]1cccc(C(=O)c2ccccc2)c1
growth inhibition [1]: 15.7% | growth inhibition [2]: -6.6% | growth inhibition [3]: 0.7% | growth inhibition [4]: 2.75% | growth inhibition [5]: 2.35% | growth inhibition [6]: 8.85%

COc1cccc(NC(=S)NCc2cccnc2)c1
growth inhibition [1]: -13.4% | growth inhibition [2]: -24.9% | growth inhibition [3]: 9.1% | growth inhibition [4]: 9.25% | growth inhibition [5]: -13.2% | growth inhibition [6]: -5.3%

COC(=O)[C@H]1O[C@H]1c1cccc[n+]1[O-]
growth inhibition [1]: 10.1% | growth inhibition [2]: -2.4% | growth inhibition [3]: 3.9% | growth inhibition [4]: -24.6% | growth inhibition [5]: 9.3% | growth inhibition [6]: -0.9%

S=c1nc[nH]c2c1CN(Cc1ccccc1)CC2
growth inhibition [1]: -43.6% | growth inhibition [2]: -2.25% | growth inhibition [3]: 4.6% | growth inhibition [4]: -23.4% | growth inhibition [5]: -4.95% | growth inhibition [6]: -6.8%

CNC(=O)CNC(=O)C(Cc1ccc(NC(=O)CCCCC(C)=O)cc1)NC(=O)C(CCC(=O)OCc1ccccc1)NC(=O)OC(C)(C)C (stereo unspecified)
growth inhibition [1]: -19.6% | growth inhibition [2]: -23.6% | growth inhibition [3]: -26.1% | growth inhibition [4]: 0% | growth inhibition [5]: -30.1% | growth inhibition [6]: -17.1%

N#Cc1cc([N+](=O)[O-])ccc1NC(=O)C(=O)C(C(=O)c1ccc2ccccc2c1)C1OCc2ccccc21 (stereo unspecified)
growth inhibition [1]: 11.1% | growth inhibition [2]: -6.4% | growth inhibition [3]: -2.85% | growth inhibition [4]: 36.1% | growth inhibition [5]: -8.5% | growth inhibition [6]: -9.95%
